Source: PubChem BioAssay
ROS inducer = ROS inducers in U2OS cancer cells, primary screen, cell-based, H2DCF-DA fluorescence | ROS induction (% of piperlongumine), % at 10 µM | 46,000 tested, 2% active | AID 624156, 2012 | U2OS ROS induction; in the data active = ROS induction above about 79%, passing the limit was not always enough;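 also: 0% = DMSO vehicle median and 100% = reference compound median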
YB-1 expression = inhibitors of YB-1 gene expression, primary screen, cell-based, fluorescence; delta delta Cp (YB-1 minus CDIP) (test concentration not listed); 30,000 tested, 0.37% active; U2OS, qRT-PCR YB-1 vs CDIP delta delta Cp, 16 h; active compounds read high; zero = DMSO, each unit about twofold;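 active = delta delta Cp rounded down to an integer at or above 3, about 3 SD of DMSO wells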;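 also: higher means less YB-1 transcript or more CDIP transcript relative to DMSO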
PD-1 reversal = activators reversing PD-1 mediated T-cell inhibition, primary screen, luminescence, primary human CD4 T cells, PD-L1 beads | CellTiter-Glo 96 h | activation, % (no concentration beside the values) | 29,000 tested, under 10 active; call rule not given here;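 also: 0% = median vehicle wells and 100% = positive control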
Numbers without * were called inactive; . = no result given. An excerpt weighted towards active compounds, which were near 2.1% of everything screened.

SMILES | ROS inducer | YB-1 expression | PD-1 reversal
COc1cccc2sc(=NC(=O)Cc3cccc4ccccc34)n(C)c12 | 2 | . | .
COC(=O)c1[nH]nc2c1C(=O)N(c1ccc(F)cc1)C2=O | 260* | . | .
COC(=O)c1cc(NC(=O)CN(c2ccccc2F)S(C)(=O)=O)ccc1Cl | 0 | . | 0
C[C@H]1CN([C@@H](C)CO)C(=O)Cc2cc(N(C)C)ccc2O[C@H]1CN(C)Cc1ccc(C(=O)O)cc1 | -8 | -0.13 | -1
COc1ccc(C(=O)N(c2ccc(OC)cc2)S(=O)(=O)c2ccc(C)cc2)cc1 | 1 | . | .
COc1ccc(S(=O)(=O)Nc2cccc3c2O[C@H](CN(C)Cc2ccc(Oc4ccccc4)cc2)[C@H](C)CN([C@@H](C)CO)C3=O)cc1 | 110* | 0.43 | -2
O=c1[nH]c(CSc2nnc(-c3ccccc3)n2C2CCCCC2)nc2ccccc12 | 3 | . | -3
COc1ccc(NC(=O)Nc2ccc3c(c2)C(=O)N([C@H](C)CO)C[C@H](C)[C@H](CN(C)S(=O)(=O)c2ccc(F)cc2)O3)cc1 | 56 | 10* | -1
COC(=O)CCCCCCC(=O)N/N=C/c1ccc(F)cc1 | 16 | 0.096 | .
C[C@H](CO)N1C[C@H](C)[C@H](CN(C)Cc2ccc(C(F)(F)F)cc2)Oc2c(NC(=O)Nc3ccc4c(c3)OCO4)cccc2C1=O | 13 | 0.21 | -4
O=C(COc1ccccc1O)N1CCCC1 | -12 | -0.078 | 2
O=C(N/C(=C\c1cccnc1)C(=O)N1CCCCC1)c1ccccc1 | -4 | . | .
Cc1ccc(S(=O)(=O)Nc2ccc3c(c2)C(=O)N([C@@H](C)CO)C[C@H](C)[C@@H](CN(C)Cc2ccc(Oc4ccccc4)cc2)O3)cc1 | 110* | 0.13 | -2
Cc1ccccc1OCC1CN(CN(CC(C)C)CC(C)C)C(=O)O1 (stereo not drawn) | 12 | -0.016 | -1
CC1NC(=O)C(C#N)=C(SCc2ccccc2)S1 (stereo not drawn) | 93* | -0.084 | -4
O=C1O[C@H](c2ccccc2)[C@H](c2ccccc2)N2[C@H]1[C@@H](C(=O)N1CCN(c3ncccn3)CC1)[C@]1(C(=O)Nc3ccc(C#CC4(O)CCCCCC4)cc31)[C@H]2c1ccc(OCCO)cc1 | 25 | -0.033 | .
CC(=O)c1ccc(NC(=O)CSc2nc(C)c(C)c(=O)[nH]2)cc1 | 59 | . | 2
Cc1ccc(-c2csc3nnc(SCC(=O)Nc4ccc5c(c4)OCCO5)n23)cc1 | 7 | . | 1
Cc1sc2ncnc(N3CCN(c4cccc(C(F)(F)F)c4)CC3)c2c1C | 16 | . | .
CCCCCCCCCC(O)CC(O)CC(O)CC1CC=CC(=O)O1 (stereo not drawn) | 36 | -0.088 | -2
CCc1cc(C(c2ccc(Cl)cc2)N2CCN(CCO)CC2)c(NC(=O)c2ccccc2)s1 (stereo not drawn) | 89* | -0.18 | -6
c1ccc(-c2ccc3c(n2)CCc2ccccc2-3)cc1 | 107* | -0.19 | -1
COc1ccc(-n2c(SCC(=O)Nc3ccc(C)c(C)c3)nnc2-c2ccccc2)cc1 | -9 | . | 0
CN(CCC#N)C(=O)c1cc2c(s1)-c1ccccc1S(=O)(=O)C2 | 0 | . | .
CCc1nnc2sc(-c3ccc(N)cc3)nn12 | 62 | -0.23 | 0
SMILES | ROS inducer | YB-1 expression | PD-1 reversal
O=C(Cn1c2ccccc2c2cn[nH]c(=O)c21)N1CCCCC1 | -2 | . | .
CC1CCCCC1NC(=O)c1ccc2c(=O)n(CCCN3CCCC3=O)c(=S)[nH]c2c1 (stereo not drawn) | 8 | . | .
CC(C)NC(=O)N(C)C[C@@H]1Oc2ncc(-c3cccc(C(F)(F)F)c3)cc2C(=O)N([C@H](C)CO)C[C@@H]1C | 51 | -0.15 | .
CSc1nc(COc2ccc(C(C)(C)C)cc2)nc(N)c1C#N | -4 | . | .
COCCOC(=O)N1C(=O)[C@@]2(c3ccccc31)[C@H](C(=O)NC[C@H](O)c1ccccc1)[C@H]1C(=O)O[C@H](c3ccccc3)[C@H](c3ccccc3)N1[C@@H]2c1ccc(OCCO)cc1 | 84* | 0.33 | .
C[C@H](CO)N1C[C@H](C)[C@H](CN(C)Cc2ccc(-c3ccccc3)cc2)Oc2c(NC(=O)C3CC3)cccc2C1=O | 18 | 0.034 | -6
